The record followed here is ChEMBL document CHEMBL4513216, “Probing the Open Global Health Chemical Diversity Library for Multistage-Active Starting Points for Next-Generation Antimalarials” (ACS Infect Dis, 2020).

Hit rate of the full screen: of about 69,000 compounds, about 8,600 (12%) showed an effect of 50% or more. The entries come from a sample that favours strong results as a whole.

This test relates to Plasmodium berghei. Briefly: Screen against P. berghei liver stage (PbLuc), transformed with Luciferase, at 10uM. It counts as functional, HepG2. Conditions: tested at 10 uM.
As for `COc1ncccc1C(=O)N1CCCC(n2ccnc2)C1` (configuration not stated), the INHIBITION is listed as -5%. As for `COCC(=O)N1CCN(C)C(=O)C(Cc2ccccc2-c2cccs2)C1` (configuration not stated), the figure is -20.6%; as for `CC(C)c1nnc2n1CCN(CCS(=O)(=O)c1ccccc1)C2`, 4.71%. As for `Cc1nnc2n1CCN(CC(=O)N1CCc3ccccc3C1)C2`, the figure is 50.7%; as for `c1csc(CN2CCc3ncnc(C4CCOC4)c3CC2)n1` (configuration not stated), 31.4%. As for `O=C(CCc1nc(-c2ccsc2)no1)NCC1CCN(C2CC2)C1` (configuration not stated), the figure is 69%; as for `CCc1noc(CNc2ccc(CC(=O)N3CCSCC3)cc2)n1`, 28.5%. Turning to `CN(C)S(=O)(=O)N1CCC(c2ccncn2)CC1`, the INHIBITION is -9.32%. As for `Cc1ccccc1CC(=O)N(C)CC1(O)CCCN(c2ccccn2)C1` (configuration not stated), the figure is -10.5%. Turning to `C1CC(c2noc(C3CC3)n2)CN(Cc2noc(C3CC3)n2)C1` (configuration not stated), the INHIBITION is 17.8%.

Take `COc1ccc(CC(=O)N2CC(=O)NCC(C)(C)C2)cc1`: the INHIBITION was 60.1%. As for `COc1cc(CNc2cc(-c3ccoc3C)nn2CCO)ccc1F`, the figure is 38.3%; as for `O=C(Nc1ccccc1)[C@H]1C[C@H]2CN(S(=O)(=O)c3ccccc3)C[C@@H]1O2`, 5.96%; as for `O=C(NCc1ccco1)c1cc[n+]([O-])cc1`, -10.0965%. Then `CCc1c(C)[nH]c(C(C)(C)N)nc1=O`, with 60.4%. As for `CCC(CC)S(=O)(=O)NC(=O)c1ccc2c(c1)ncn2C`, the figure is 5.11%; as for `CNc1ncc(CN(C)C(=O)c2cccc(-n3cnnc3)c2)cn1`, 28.5%; as for `OC1(CN2CCC(Oc3cccc(C(F)(F)F)c3)CC2)CNCCOC1` (configuration not stated), 37.1%. `c1cc(CNCc2cccc3c2OCCO3)cc(Cn2cncn2)c1`: the INHIBITION was found to be -8.41%.

On to `O=C(NCCCn1cccn1)C1COCC(=O)N1Cc1ccccc1` (configuration not stated), for which the INHIBITION was found to be 49%. In the case of `CCc1cc(N2CCC(Nc3ccc(Cl)cn3)CC2)ncn1`, the INHIBITION turned out to be 84.6%. As for `O=C(Cn1nc2ccccc2n1)N1CCCn2cncc2C1`, the figure is 1.37%.

In the case of `COc1ncc(C2(O)CCN(Cc3ccccc3O)CC2)c(OC)n1`, the INHIBITION came to 65.5%.

Consider `c1ccc(N2CCOCC3(CCCN(c4nccs4)C3)C2)nc1` (configuration not stated), for which the INHIBITION is reported as 19.8%. Regarding `CC(C)c1ccc(O)c(C(=O)N2CCN(Cc3cscn3)CC2)c1`, the INHIBITION is listed as 54.9%. `Cc1sc(C(=O)NC(C)C)cc1S(=O)(=O)N(C)C`: the INHIBITION is -16.8%. As for `CN(C)c1ccc(C(=O)Nc2ccn(CC(N)=O)n2)cn1`, the INHIBITION is recorded as -15%. With `O=C1NCCN(C(=O)c2cn3ccsc3n2)C1Cc1ccccc1` (configuration not stated), the INHIBITION was 54.5%. Then `Nc1nc(N2CCCC(COc3ccc(F)cc3)C2)c2nc[nH]c2n1` (configuration not stated), with 33.7%; and `CCOC(=O)CN1CCC2(CC1)CC(=O)c1ccc(OC)cc1O2`, with 72.4%. As for `CN1CCCN(C(=O)c2csc3nc(-c4ccc(Cl)cc4)cn23)CC1`, the figure is 43.6%; as for `CCN(CC)CCNCc1cc(O)c2cc(C)ccc2n1`, 16.3%; as for `Cn1ccc(C(=O)NCCOc2ccc(C(C)(C)C)cc2)cc1=O`, 20.3%. Then `Cc1cc(C2CCCN2Cc2ccc(S(=O)(=O)N(C)C)o2)on1` (configuration not stated), with 5.9%; and `O=C(CCSc1ccccc1)NCC1CCN(Cc2ccsc2)CC1`, with 27.6%; and `CCOCc1ncn2c1CN(C(=O)Nc1ccc(CC)cc1)CC2`, with -9.26%. As to `COc1cc(C)ccc1OCc1nc(C(=O)N2CCCO2)co1`, the INHIBITION was found to be 67.5%. Take `CC(C)c1nnc2ccc(N3CCC(C(=O)O)CC3)nn12`: the INHIBITION turned out to be -9.3%. With `COc1ccc(C)cc1CN1CCN(Cc2nccn2C)CC1`, the INHIBITION was -190%.

Take `Cc1cc(C(=O)NCc2ccnc(N3CCOCC3)c2)c(C)s1`: the INHIBITION worked out at 4.65%. Then `Cc1c(CNS(=O)(=O)c2cccc(COC(C)C)c2)cnn1C`, with 57.5%; and `Cc1cccnc1CC(C)Nc1ncc(C)c(N(C)C)n1` (configuration not stated), with 27.9%; and `COc1cccc(C(=O)NS(=O)(=O)c2cccc(C#N)c2)c1`, with 38.8%.

Turning to `Cc1c[nH]nc1C1CCN(C(=O)C2CCOCC2)C1` (configuration not stated), the INHIBITION is 3.48%. `O=C(c1ccnnc1)N1C[C@H](OCC2CC2)[C@H]2COC[C@H]21`: the INHIBITION is listed as -2.25%. Turning to `COc1cc(N2CC[C@@H]3O[C@H](C(=O)NCC4CC4)C[C@@H]32)ncn1`, the INHIBITION came out at -22.1%. In the case of `Cc1ccc(CN2CC(C(=O)N3CCCC3)C3(CCOCC3)C2)s1` (configuration not stated), the INHIBITION is listed as -11.1%. Then `CC(C)NS(=O)(=O)c1cc(C(=O)O)cc(-c2ccccc2F)c1`, with -108%; and `Cc1csc([C@@H]2C[C@@H]3CCN(Cc4cc(C)on4)C[C@H]3O2)n1`, with 26.7%; and `CC(=O)Nc1nc(CN2CCCCC2Cn2cccn2)cs1` (configuration not stated), with -15.8%. Consider `O=C(c1cnccn1)N1C[C@@H]2C[C@@H](c3nc(C4CC4)cs3)O[C@@H]2C1`, for which the INHIBITION amounted to 10.7%.

Regarding `CN1CCN(C2COC3(CCN(c4ccc(C#N)cc4)CC3)C2)CC1` (configuration not stated), the INHIBITION is listed as 39.5%. `CCN(CC)C(=O)Cn1cc(-c2nc(C(C)C)no2)nn1`: the INHIBITION amounted to -18.1%. With `CN(C)C(=O)[C@]12CCCN(CC3CC3)C[C@H]1CN(c1ccccn1)C2`, the INHIBITION is on record as 0.618%. Consider `Cc1ccc(CN2CCCC3(CCN(Cc4ccoc4)CC3)C2)cc1`, for which the INHIBITION is recorded as 82.8%. Then `Cn1cc(I)c(C(=O)NCCCn2cc(Br)cn2)n1`, with 26.8%; and `CCS(=O)(=O)N1CCC2(CC(=O)N(c3ccc4c(c3)OCO4)C2)C1` (configuration not stated), with -30.6%.
